Source: the supplement of paper PMC9950053
Where a name gives a salt, the structure may show the parent alone.

Tested on: Danio rerio larvae (5 dpf)
Assay: 1-h baseline activity (% time moving, periods 1-6) minus DMSO control (percentage points); higher = more locomotor activity than DMSO larvae
Conditions: 10 µM; exposure time: 3 h pre-incubation + 3 h imaging
Method: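 Wild-type 5 dpf zebrafish larvae (n=48 per drug, 96-well plates, 28.5 °C) were exposed to Tocris FDA-approved library compounds at 10 µM (0.1% DMSO) for 3 h before and 3 h during imaging. Images were taken every 6 s during visual (moving coloured lines) and acoustic stimuli, and larvae were tracked with the DeepLabCut-based Z-LaP Tracker. Each behavioural measure is the treated-group mean minus the DMSO vehicle control mean (n=844), in percentage points. This mapping covers compounds with 4-character plate codes.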

| SMILES | 1-h baseline activity |
| --- | --- |
| CCc1ccc(CCOc2ccc(CC3SC(=O)NC3=O)cc2)nc1 (stereo not given) [Pioglitazone hydrochloride] | -7.48 |
| CC(C)(C)NC(=O)[C@@H]1C[C@@H]2CCCC[C@@H]2CN1C[C@@H](O)[C@H](Cc1ccccc1)NC(=O)[C@H](CC(N)=O)NC(=O)c1ccc2ccccc2n1 [Saquinavir mesylate] | -10.4 |
| CCOc1nc2cccc(C(=O)O)c2n1Cc1ccc(-c2ccccc2-c2nnn[nH]2)cc1 [Candesartan] | 2.98 |
| CCOC(=O)[C@H](CCc1ccccc1)N[C@H]1CCc2ccccc2N(CC(=O)O)C1=O [Benazepril hydrochloride] | 0.149 |
| Nc1cccc2c1CN(C1CCC(=O)NC1=O)C2=O (stereo not given) [Lenalidomide] | -7.06 |
| CC(C)n1c(/C=C/C(O)CC(O)CC(=O)O)c(-c2ccc(F)cc2)c2ccccc21 (stereo not given) [Fluvastatin sodium] | -0.765 |
| N[C@@H]1[C@H]2CN(c3nc4c(cc3F)c(=O)c(C(=O)O)cn4-c3ccc(F)cc3F)C[C@@H]12 [Trovafloxacin mesylate] | 4.29 |
| CS(=O)(=O)CCNCc1ccc(-c2ccc3ncnc(Nc4ccc(OCc5cccc(F)c5)c(Cl)c4)c3c2)o1 [Lapatinib] | -5.01 |
| CNC(=O)c1ccccc1Sc1ccc2c(/C=C/c3ccccn3)n[nH]c2c1 [Axitinib] | -3.55 |
| OC(CNCC(O)C1CCc2cc(F)ccc2O1)C1CCc2cc(F)ccc2O1 (stereo not given) [Nebivolol hydrochloride] | -2.33 |
| C[C@@H](O[C@H]1OCCN(Cc2n[nH]c(=O)[nH]2)[C@H]1c1ccc(F)cc1)c1cc(C(F)(F)F)cc(C(F)(F)F)c1 [Aprepitant] | -8.77 |
| Cc1c(-c2ccc(O)cc2)n(Cc2ccc(OCCN3CCCCCC3)cc2)c2ccc(O)cc12 [Bazedoxifene acetate] | -14.5 |
| CCOC(=O)C1=C(COCCN)NC(C)=C(C(=O)OC)C1c1ccccc1Cl (stereo not given) [Amlodipine besylate] | 0.364 |
| Clc1ccc(COC(Cn2ccnc2)c2ccc(Cl)cc2Cl)c(Cl)c1 (stereo not given) [Miconazole nitrate] | -19.7 |
| CC1(C)O[C@@H]2[C@@H](CO[C@@]3(COS(N)(=O)=O)OC(C)(C)O[C@@H]23)O1 [Topiramate] | 9.54 |
| Nc1ncn([C@@H]2O[C@H](CO)[C@@H](O)[C@H]2O)c(=O)n1 [5-Azacytidine] | 2.7 |
| CCOc1nc2cccc(C(=O)O)c2n1Cc1ccc(-c2ccccc2-c2noc(=O)[nH]2)cc1 [Azilsartan] | 1.25 |
| O=C(Nc1c(Cl)cncc1Cl)c1ccc(OC(F)F)c(OCC2CC2)c1 [Roflumilast] | -15.9 |
| CN(C)CC/C=C1/c2ccccc2COc2ccc(CC(=O)O)cc21 [Olopatadine hydrochloride] | -0.564 |
| Cc1ccc(N(CC2=NCCN2)c2cccc(O)c2)cc1 [Phentolamine Mesylate] | 7.71 |

| SMILES | 1-h baseline activity |
| --- | --- |
| Nc1nc2[nH]cc(CCc3ccc(C(=O)N[C@@H](CCC(=O)O)C(=O)O)cc3)c2c(=O)[nH]1 [Pemetrexed] | -1.52 |
| CN/C(=N\CCSCc1nc[nH]c1C)NC#N [Cimetidine] | 0.11 |
| CCOC(=O)N1CCC(=C2c3ccc(Cl)cc3CCc3cccnc32)CC1 [Loratidine] | -19.4 |
| Cc1ccccc1C(=O)Nc1ccc(C(=O)N2CCCC(O)c3cc(Cl)ccc32)c(C)c1 (stereo not given) [Tolvaptan] | 0.214 |
| CCCCc1nc(Cl)c(CO)n1Cc1ccc(-c2ccccc2-c2nnn[nH]2)cc1 [Losartan potassium] | 10.3 |
| Cn1nnc2c(C(N)=O)ncn2c1=O [Temozolomide] | 5.97 |
| CC(=O)O[C@]1(C(C)=O)CC[C@H]2[C@@H]3C=C(C)C4=CC(=O)CC[C@]4(C)[C@H]3CC[C@@]21C [Megestrol Acetate] | -13.7 |
| CC(C)C(=O)Nc1ccc([N+](=O)[O-])c(C(F)(F)F)c1 [Flutamide] | -9.78 |
| C=C1[C@H](CO)[C@@H](O)C[C@@H]1n1cnc2c(=O)[nH]c(N)nc21 [Entecavir] | -2.24 |
| COc1c(C)c2c(c(O)c1C/C=C(\C)CCC(=O)OCCN1CCOCC1)C(=O)OC2 [Mycophenolate mofetil] | -3.96 |
| COc1ccc(C[C@@H](C)NC[C@H](O)c2ccc(O)c(NC=O)c2)cc1 [Arformoterol tartrate] | 41.7 |
| COc1cc2ncnc(Nc3ccc(F)c(Cl)c3)c2cc1OCCCN1CCOCC1 [Iressa] | -6.95 |
| COc1cccc2c1C(=O)c1c(O)c3c(c(O)c1C2=O)C[C@@](O)(C(=O)CO)C[C@@H]3O[C@H]1C[C@H](N)[C@H](O)[C@H](C)O1 [Doxorubicin hydrochloride] | -7.23 |
| CCCN(CCC)S(=O)(=O)c1ccc(C(=O)O)cc1 [Probenecid] | -2.34 |
| CC1CNc2c(cccc2S(=O)(=O)N[C@@H](CCCNC(=N)N)C(=O)N2CC[C@@H](C)C[C@@H]2C(=O)O)C1 (stereo not given in full) [Argatroban] | 3.52 |
| CN(C)CCC[C@@]1(c2ccc(F)cc2)OCc2cc(C#N)ccc21 [Escitalopram oxalate] | -24.4 |
| COc1cc(Nc2c(C#N)cnc3cc(OCCCN4CCN(C)CC4)c(OC)cc23)c(Cl)cc1Cl [Bosutinib] | -17.1 |
| Cc1cc(C2CCCCC2)n(O)c(=O)c1 [Ciclopirox] | -1.84 |
| CN(CCOc1ccc(CC2SC(=O)NC2=O)cc1)c1ccccn1 (stereo not given) [Rosiglitazone] | -1.36 |
| Clc1ccccc1C(c1ccccc1)(c1ccccc1)n1ccnc1 [Clotrimazole] | -22.9 |
